Bioassay records from PubChem.
The list is not random: actives were taken first. Their share in the collection is about 2.9%.
Integrin act MD: activators of alpha7 integrin expression for muscular dystrophy; 0.064% of 350,000 active; AID 624291; alpha7betagal myoblasts, beta-gal FDG fluorescence, 48 h; Potency, µM (highest dose often 38.3 µM), for inactives: top-dose activation, usual class: activators; active = well fitted activation curve with a large enough effect; inconclusive = small, poorly fitted or top-dose-only effect; inactive = no such curve, though single readings can be large or run the other way;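 also: potency is read from the fitted curve at half-maximal effect; 100% = response of the positive control SU9516; nearly all actives have a fitted effect of over 60% in size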
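alpha7betagal+/- myoblasts (passage 13, 250/well) treated 48 h at 37C with compounds at 1:260 dilution of DMSO stock. Lysed, then beta-galactosidase activity read as FDG fluorescence (ex 480/em 540) after 30 min, with pre-read for autofluorescence.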
D3 antag: blocks the human D3 dopamine receptor; P35462; D3R cells, DiscoveRx beta-arrestin luminescence, antagonist mode; active compounds read low; max response, negative = inhibition, %; 2.5% of 360,000 active; in the data active = max response below about -50%; inconclusive = no clear call, values can overlap the other calls; also: % is scaled to controls: 0 for no effect and ±100 for the full control effect
Target sequence (P35462 whole entry, looked up): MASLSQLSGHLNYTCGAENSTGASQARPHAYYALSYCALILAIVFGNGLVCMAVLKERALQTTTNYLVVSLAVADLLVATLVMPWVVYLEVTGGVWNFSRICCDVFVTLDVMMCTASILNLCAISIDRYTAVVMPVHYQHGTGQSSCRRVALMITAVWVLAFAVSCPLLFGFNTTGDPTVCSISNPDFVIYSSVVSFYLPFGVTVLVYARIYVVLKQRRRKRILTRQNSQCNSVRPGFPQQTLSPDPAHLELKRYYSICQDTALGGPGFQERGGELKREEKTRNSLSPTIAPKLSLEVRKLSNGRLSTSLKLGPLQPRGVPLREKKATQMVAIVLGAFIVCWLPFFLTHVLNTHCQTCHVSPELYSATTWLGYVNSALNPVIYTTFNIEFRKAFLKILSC
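Cells expressing the human receptor were seeded at 1500 cells/well, incubated overnight at 37 degrees C in 5% CO2, then exposed to library compounds with dopamine controls for 90 minutes at 37 degrees C before luminescent detection.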
DRD3 agonist: D3 dopamine receptor (human) agonism; P35462; D3R DiscoveRx beta-arrestin cells, luminescence, 90 min; max activation, %; 0.58% of 410,000 active; AID 652048; in the data active = max activation above about 30%; also: 0% is about no effect
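Agonist mode: compounds and dopamine controls were applied to plated cells for 90 min at 37 degrees C after an overnight attachment at 1500 cells/well. Luminescent read-out followed 30 - 60 minutes at room temperature with DiscoveRx detection reagent.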
* hit, by the source's call; ? = inconclusive; . = not tested or not shown; [ ] = another dose, or the depositor's remark.

SMILES | Integrin act MD | D3 antag | DRD3 agonist
Cc1ccc2nc(N3CCN(Cc4nnnn4Cc4ccccc4)CC3)c(C#N)cc2c1 | -40.4% | -73.7* | -0.1
O=C(NC(c1ccc(-c2ccccc2)cc1)c1cnccn1)C1CCN(Cc2ccc(Cl)c(Cl)c2)CC1 (stereo unspecified) | . | -57.4* | -13.5
CS(=O)(=O)N(Cc1ccc(C(=O)NC2CCCCC2O)cc1)c1ccccc1 (stereo unspecified) | -17.6% | 9.5 | 0.6
COC(=O)CSc1nnc(-c2cccs2)n1-c1ccc(Cl)cc1 | 2.8% | 4.9 | -1.7
COc1ccc(Cl)cc1C(=O)NCCCN1CCOCC1 | 1.2% | 1.3 | -6.7
NC1CCN(c2nc3c(cc2F)c(=O)c(C(=O)O)cn3-c2ccc(F)cc2F)C1 (stereo unspecified) | . | -26.9 | -20.8
C/C(CC(=O)Nc1cccnc1)=N\NC(=O)c1ccc([N+](=O)[O-])c(Cl)c1 | 24.2% | 0.4 | 4.3
O=C(CN1CCN(c2ccccc2)CC1)Nc1nccs1 | 4.2% | -12.6 | 1.6
COCCCNC(=O)CCSc1ccc(Cl)cc1 | -6.2% | -13.4 | -2.0
COc1cccc(C(C)(O)c2nc(-c3ccoc3)cs2)c1 (stereo unspecified) | . | -94.7* | -9.5
O=C(Nc1ccc(C2=CN(Cc3ccccc3)CCC2=O)cc1)OCc1ccccc1 | 3.8% | 31.1 | 51.7*
CCCC(c1nnnn1CC1CCCO1)N1CCN(c2ccccc2)CC1 (stereo unspecified) | -36.2% | 12.0 | 19.6
CSc1nc2n(n1)C(c1cc(Br)ccc1F)C(C(=O)N(C)C)=C(C)N2 (stereo unspecified) | -3.9% | -70.5* | 2.0
S=c1nc(-c2cc(Cl)cc(Cl)c2)[nH][nH]1 | 26.5% | ? | -4.5
CCN(CC)CCCn1c2c(c(SCC(=O)Nc3ccc(C)c(F)c3)nc1=O)CCC2 | -43.9% | 6.0 | -7.1
COc1ccc(S(N)(=O)=O)cc1C(=O)NCCCN1CCN(c2ccc(C)cc2)CC1 | -11.6% | -71.0* | -10.1
CC(=O)c1ccc(NC(=O)Cn2cc(S(=O)(=O)Cc3ccccc3Cl)c3ccccc32)cc1 | . | . | -13.7
CCCc1cc(=O)oc2c3c(cc(OCC(=O)N4CCC[C@H]4C(=O)O)c12)OC(C)(C)CC3 | -17.1% | 21.1 | -3.9
Cc1ccc(CCNC(=O)C2CC(c3cc(C(F)(F)F)cc(C(F)(F)F)c3)=NO2)cc1 (stereo unspecified) | 11.3% | 19.5 | -2.0
CCOC(=O)c1cc(-c2ccccc2)nn1CCC#N | 0.0% | 5.7 | -1.8
COc1cccc(OC)c1C(=O)NNC(=O)c1ccccc1-n1cccc1 | 1.8% | -12.7 | -3.5
Cc1ccc(/C=C/C(=O)N2CCCN(C(=O)/C=C/c3ccc(C)cc3)CC2)cc1 | -16.6% | -58.5* | -13.3
CCOc1ccccc1N1CCN(Cc2cccc(OC)c2O)CC1 | -12.5% | -92.9* | -66.4
Cc1ccc(C)c(N2CCN(C(=O)c3cn(CC(C)C)c(=O)c4c3c3ccccc3n4C)CC2)c1 | . | . | 4.0
OCCNCCOc1ccccc1-c1ccccc1 | 14.9% | -75.9* | -24.1
SMILES | Integrin act MD | D3 antag | DRD3 agonist
COc1ccc(OC)c2c1C(=O)C(Cl)=C(Cl)C2=O | ? | -126.5* | -23.3
O=C(N/C(=C/c1cccc([N+](=O)[O-])c1)C(=O)N1CCCC1)c1ccccc1 | -10.8% | 9.5 | 6.0
O=C1O[C@@H](c2ccccc2)C[C@@H](O)[C@H](O)CCCc2ccccc21 | . | -54.6* | -13.4
c1ccc(-c2nnc(CN3CCN(c4ccccc4)CC3)o2)cc1 | -17.9% | -17.0 | 54.6*
Cc1cccc(OCCCC(=O)Nc2ccc(N3CCCCC3)cc2)c1 | -29.6% | 3.3 | -2.9
O=C(NCc1ccccc1)c1cccc(COc2ccccc2Cl)c1 | -18.0% | -18.4 | -1.0
Cc1cc(C)cc(N(CC(=O)N2CCCC2)S(C)(=O)=O)c1 | 0.8% | 6.1 | -3.8
Cc1ccc(S(=O)(=O)NC(CC(C)C)C(=O)NCC(c2ccco2)N2CCCCC2)cc1 (stereo unspecified) | -14.4% | -78.9* | -25.5
O=C(Nc1noc2ccccc12)c1cccc(F)c1 | . | . | -7.8
C/C(=N\O)C(C)/[N+]([O-])=C/c1nc(C)c(C)n1O (stereo unspecified) | -2.1% | 23.1 | -1.7
CCOc1ccc(CCNC(=O)COC(=O)c2cccs2)cc1OCC | 0.7% | -3.7 | -7.3
Oc1ccc(Cl)cc1-c1cc(-c2ccco2)[nH]n1 | -43.0% | 8.0 | 1.0
CCOc1ccc(/C(O)=C2\C(=O)C(=O)N(CCN(C)C)C2c2cc(OC)ccc2OC)cc1Cl (stereo unspecified) | 0.0% | 25.2 | -1.5
O=C(Nc1ccc(N2CCOCC2)cc1)c1csc([C@@H]2O[C@H](CO)[C@H](O)[C@H](O)[C@H]2O)n1 | . | -19.0 | 0.2
CCc1nnc(NS(=O)(=O)c2ccc(NC(=S)Nc3ccc(F)cc3)cc2)s1 | 15.7% | -4.7 | -10.6
O=C(CSc1nnnn1Cc1ccccc1)c1ccc(F)cc1 | 4.3% | 5.4 | 4.9
